Screen size: about 13,000 compounds; about 3,200 (25%) showed an effect of 50% or more. The list shows a part of the results.
Tested on: P. falciparum stage V gametocytes
Design: BacTiter-Glo ATP luminescence viability of purified stage V gametocytes in 384-well plates, per cent inhibition versus DMSO
Settings: 48 h, 5 µM; inhibitor

| Compound | % Inhibition |
| --- | --- |
| Clc1ccc(CNCCCCCCCNCc2ccc(Cl)c(Cl)c2)cc1Cl [TCMDC-138075] | 16.46% |
| O=C(/C=C/c1ccc(C(F)(F)F)cc1)NCCCCCN1CCN(C(=O)Nc2ccc(Cl)cc2)CC1 [TCMDC-136095] | -21.7% |
| CCNc1cc(C(=O)N[C@@H](Cc2ccco2)[C@H](O)CNC2CCCCC2)cc(N2CCCCS2(=O)=O)c1 [TCMDC-135304] | 34.63% |
| Cn1cnc2c(SCc3ccc(OCc4ccccc4)cc3)ncnc21 [TCMDC-136496] | -19.47% |
| COc1cc(NC(=O)c2sc(-c3ccc(Cl)cc3)cc2NC(=O)c2cccc(N(C)C)c2)ccc1OCCN1CCCC1 [TCMDC-135403] | 72.06% |
| CC(=O)Nc1cccc(Nc2nccc(-c3c(-c4cccc(NC(=O)c5c(F)cccc5F)c4)nn4ncccc34)n2)c1 [TCMDC-135548] | -25.11% |
| O=C(Nc1ccc(-c2cccc(-c3nc4ccc(F)cc4[nH]3)c2)cc1)c1ccncc1 [TCMDC-136957] | -5.175% |
| O=C(NCCCN1CCN(c2cccc(Cl)c2)CC1)c1ccc(-c2nc3cc(Cl)c(Cl)cc3[nH]2)c(F)c1 [TCMDC-140084] | -21.33% |
| N#Cc1cncc(-c2nc3c(N4CCC(Cc5ccccc5)CC4)cccc3n2C2CCNC2)c1 (stereo not drawn) [TCMDC-133545] | 7.232% |
| COc1ccccc1CN1CCC(CNC(=O)c2cc(-c3cccc(C(F)(F)F)c3)cs2)C1.O=C(O)C(F)(F)F (stereo not drawn) [TCMDC-134450] | -43.84% |
| O=C(c1cc(-c2ccccc2O)on1)N1CCN(C(c2ccccc2)c2ccccc2)CC1 [TCMDC-125470] | 18.53% |
| CC(C)CC(=O)N(Cc1ccc(-c2ccc(CNC3Cc4ccccc4C3)cc2)cc1)C1CCNCC1 [TCMDC-141449] | 118.6% |
| COc1ccc(CCNCC(O)c2cccc(Br)c2)c(Cl)c1OC (stereo not drawn) [TCMDC-125478] | 12.88% |
| CCCCCCCN1CC[C@@H](CCCc2ccnc3ccc(OCC4CCCNC4)cc23)[C@@H](CC)C1 (stereo partly drawn) [TCMDC-139816] | 113% |
| CC(=O)Nc1nc(N)c2c(ccc3c2ccn3CC(C)C)n1 [TCMDC-137971] | 0.8169% |
| COc1ccc(C(=O)NCc2ccc(N)nc2C)cc1Nc1ncc(-c2cccc(N(C)C)c2)cn1 [TCMDC-132420] | -21.32% |
| CN1CCC(N2CCN(Cc3cccc(-c4cccc(-c5nc6ccccc6[nH]5)c4)c3)CC2)CC1 [TCMDC-133878] | 70.79% |
| CN1CCN(CCCN(Cc2ccc(-c3cccc(CNC4CCCC4)c3)cc2)C(=O)/C=C/c2ccccc2)CC1 [TCMDC-140547] | 114.1% |
| O=C(c1ccccc1)C1CC1CN1CC=C(c2c[nH]c3ccccc23)CC1 (stereo not drawn) [TCMDC-136771] | -5.765% |
| NC(=O)c1ccc(C(=O)Nc2cccc(-c3ccc(-c4nc5ccc(C(F)(F)F)cc5[nH]4)cc3)c2)cc1 [TCMDC-132193] | -16.46% |
| Cc1cc(CNC(c2ccccc2)C2CCC2)cc(C)c1O (stereo not drawn) [TCMDC-134518] | -25.25% |
| O=C(NCCCc1ccccc1)c1csc(C2CCCN(C(=O)c3ccc(O)c(-c4cccc5ccccc45)c3)C2)n1 (stereo not drawn) [TCMDC-140154] | -33.08% |
| CN(c1ccccc1)c1ccnc(/N=C(\N)Nc2ccc(Cl)cc2)n1 [TCMDC-138941] | 49.31% |

| Compound | % Inhibition |
| --- | --- |
| O=C(C=CC(=O)N1CCCCC1)NCc1ccccc1 [TCMDC-131645] | 19.39% |
| CC[C@H]1CN2CC[C@H]1C[C@@H]2[C@@H](OC(=O)c1ccc(Cl)cc1)c1ccnc2ccc(OC)cc12 [TCMDC-125492] | -10.63% |
| O=C(/C=C/c1cc(C(F)(F)F)ccc1F)NCCCCCN1CCC(c2c[nH]c3ccccc23)CC1 [TCMDC-140010] | -22% |
| CC(=O)Nc1ccc(CCNC(C)Cc2ccc(C(=O)Nc3ccc(CC(C)NCCc4cccc(Cl)c4)cc3)cc2)cc1 (stereo not drawn) [TCMDC-139828] | 108.3% |
| O=C(CCc1cnc[nH]1)Nc1ccc(-c2cccc(-c3nc4ccccc4[nH]3)c2)cc1 [TCMDC-132150] | 3.081% |
| CC[C@H](C)[C@H](NC(=O)[C@H](CC1CCCCC1)[C@H](CC)N(O)C=O)C(=O)Nc1ccccn1 [TCMDC-137215] | 2.069% |
| COCCN1CCN(Cc2ccc(-c3ccc(-c4nc5ccc(F)cc5[nH]4)cc3)cc2)CC1 [TCMDC-133022] | -25.91% |
| O=C(Cc1cccc(Cl)c1)Nc1cccc(-c2c[nH]c3nc(Nc4ccccc4)ncc23)c1 [TCMDC-134679] | 29.34% |
| CN(CCON1C(N)=NC(N)=NC1(C)C)c1ccccc1 [TCMDC-131733] | 4.514% |
| OCC1CCN(Cc2cccc(-c3ccc(-c4nc5ccc(F)cc5[nH]4)cc3)c2)CC1 [TCMDC-133934] | -11.78% |
| O=C(NC1CCCCC1)C(c1cccs1)N(CCc1ccccc1)C(=O)c1ccco1 (stereo not drawn) [TCMDC-123798] | -17.48% |
| CCc1ccc(C2CCN(CCCCNC(=O)c3ccc(NC(=O)c4ccc(Cl)cc4)cc3)CC2)c(OC)c1 [TCMDC-138377] | -11.09% |
| O=C(/C=C/c1ccc(Cl)c(Cl)c1)NCCCCCN1CCC(NC(=O)c2ccc(F)cc2F)CC1 [TCMDC-135842] | -11.69% |
| CS(=O)(=O)c1cc2c(Nc3ccc(N4CCOCC4)cc3)c(C(N)=O)cnc2cc1Br.Cl [TCMDC-135826] | 40.37% |
| Clc1ccc(-c2[nH]c3ccccc3c2CN2CCC(N3CCCCC3)CC2)cc1 [TCMDC-141631] | 17.32% |
| CN1CCC(Oc2ccc(CN3CC[C@H](NC(=O)c4cccc(C#N)c4)C3)c3ccccc23)C1 (stereo partly drawn) [TCMDC-135277] | 88.31% |
| CC(=O)Nc1ccc(CN2CCC(NC(=O)c3cc(-c4ccc(N(C)C)cc4)cs3)C2)cc1 (stereo not drawn) [TCMDC-134477] | 92.99% |
| NC1CCN(c2nc(NCCCc3ccc(O)cc3)nc(NCc3ccccc3-c3ccccc3)n2)CC1 [TCMDC-133390] | 36.08% |
| COc1ccc(OCC(=O)Nc2nc(-c3ccc(OC)cc3)c(C)s2)cc1 [TCMDC-124330] | 22.09% |
| CC(C)CCN1CCC(Oc2ccc(NC(=O)c3cccs3)cc2Cl)C1 (stereo not drawn) [TCMDC-133979] | 54.06% |
| c1ccc(-c2cc(NCCCn3ccnc3)nc(-c3cccnc3)n2)cc1 [TCMDC-125422] | 8.996% |
| CS(=O)(=O)N(c1cccc(F)c1)c1cc(C(=O)N[C@@H](Cc2ccccc2)[C@H](O)CNCc2cccc(C(F)(F)F)c2)cc(N2CCCC2=O)c1 [TCMDC-138921] | -9.659% |
| CN(C(=O)NCCc1ccccc1)C1CCN(CCCCCNC(=O)/C=C/c2ccc(Cl)c(Cl)c2)CC1 [TCMDC-139523] | -13.13% |

| Compound | % Inhibition |
| --- | --- |
| COc1cc(F)c2ncc(Cl)c([C@H](O)CN3CCC(NCc4ccc5c(n4)NC(=O)CO5)CC3)c2c1 [TCMDC-135487] | 8.334% |
| COC(=O)c1ccc2nc(-c3ccc(/C=C/C(=O)NC4CCN(Cc5ccccc5)CC4)cc3)[nH]c2c1 [TCMDC-140446] | 84.95% |
| CC(=O)CSC(C=Cc1ccc(N(C)C)cc1)=Nc1ccccc1 [TCMDC-137558] | -4.21% |
| CC(C)COc1ccc(Cl)cc1Cc1nc(-c2nc3ccc(CN4CCCC4)cc3[nH]2)co1 [TCMDC-136810] | -7.137% |
| CC(C)(C)OC(=O)NCC(=O)N(Cc1ccccc1)Cc1ccccc1 [TCMDC-131954] | 1.715% |
| Cc1ccc(F)c(NC(=O)c2c(-c3c(F)cccc3Cl)noc2C)c1 [TCMDC-125643] | -20.89% |
| NC1=NC2(CCCCC2)N(OCCCOc2cccc3ccccc23)C(N)=N1 [TCMDC-131649] | 49.63% |
| Cn1cnnc1Sc1ccc(CN2CCOc3ccc(C4=CCCCC4)cc3C2)o1 [TCMDC-124661] | -23.49% |
| O=C1C(C2CCC(c3ccc(Cl)cc3)CC2)=C2OCC3COC2(O3)c2ccccc21 (stereo not drawn) [TCMDC-138169] | 65.18% |
| CCCCCc1cc(O)c2c(c1)OC(C)(C)CC2C1=CCN(Cc2ccccc2)CC1 (stereo not drawn) [TCMDC-131335] | -27.18% |
| Cc1ccc2c(=O)c3cc(C)ccc3[nH]c2c1 [TCMDC-138194] | 58.3% |
| O=S(=O)(NCCN1CCCC1)c1ccc(-c2ccc(CNCc3ccc(F)cc3)cc2)cc1F [TCMDC-132287] | 42.7% |
| CCCCOC(=O)c1ccc(Nc2cc(C)nc3ccc(OC)cc23)cc1 [TCMDC-124192] | 8.663% |
| Cc1cc(-c2ccc(NC(=O)N3CCc4cc(Br)c(N5CCN(C)CC5)cc43)cc2)ccc1C#N [TCMDC-139293] | -18.89% |
| CC(C)c1ccc(OCC(O)CN(CCN2CCOCC2)C(=O)Nc2ccc(Br)cc2)cc1 (stereo not drawn) [TCMDC-141492] | -0.3608% |
| CO/C(=C\C=C\c1cc2cc(Cl)c(Cl)cc2[nH]1)C(=O)Nc1ccc(NCCN(C)C)nc1 [TCMDC-139073] | -22.07% |
| CC(Oc1ccc(Cl)cc1)C(=O)N(C)C1CCN(CCCCCNC(=O)/C=C/c2ccc(Cl)c(Cl)c2)CC1 (stereo not drawn) [TCMDC-139989] | -40.26% |
| FC(F)(F)c1cccc(-c2cc(NCCCn3ccnc3)nc(-c3ccncc3)n2)c1 [TCMDC-125414] | 56.64% |
| COc1ccc(-c2ccc(CNC(=O)c3ccc(C#N)cc3)c(F)c2)cc1CN1CCCN(C)CC1 [TCMDC-133368] | -37.75% |
| COc1ccc(CCN(C)CCc2ccc(NC(=O)c3cccc4c(=O)c5ccccc5sc34)cc2)cc1 [TCMDC-131965] | 45.76% |
| Cc1cccc2nc(-c3ccc(-c4ccc(CN5CCC(CCN6CCCCC6)CC5)cc4)cc3)[nH]c12 [TCMDC-133929] | 114% |
| COC(=O)Cc1ccc(N)c2ccccc12 [TCMDC-139173] | -43.46% |
| C#C[C@H]1O[C@@H](n2cnc3c(Nc4cc(Br)cc(C(F)(F)F)c4)ncnc32)[C@H](O)[C@@H]1O [TCMDC-135185] | 10.32% |
